Values joined by “and” are separate entries in the source; they are usually repeats but may differ in a detail not shown here. Equal values may be shown once. Records with an inconclusive call do not appear. The source holds several records for some structures; these can differ, active in one and inactive in another. Active and inactive are the calls of the source. Rule for the calls, unless noted: active = hit-call score of the fitted dose curve at least 0.9, where 1 is the maximum; inconclusive = response in the unintended direction; inactive = score below 0.9. Peptide text beside a SMILES is read from it.
Tested on: not listed separately
Test: CCTE_Shafer_MEA_dev_network_spike_duration_std: CCTE's Neural Network Formation Assay for Standard Deviation of Network Spike Duration, Shafer Lab (AID 2284052; active = hit-call score of the fitted dose curve at least 0.9, where 1 is the maximum; inactive = score below 0.9;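 note: area under curve of spike duration SD across recording days 5 to 12; hits are decreases in network spike duration SD versus DMSO vehicle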)
Method in brief: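 Rat cortical cultures, 1.5 x 10^5 cells/well, exposed continuously from plating to DIV 12 with media/compound renewal at DIV 5, 9. Spontaneous activity recorded DIV 5/7/9/12, AxIS adaptive spike detector; AUC across days; negative direction vs DMSO.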

| Compound | outcome |
| --- | --- |
| Cc1noc(NS(=O)(=O)c2ccc(N)cc2)c1C | inactive |

Tested on: not listed separately
Test: CCTE_Shafer_MEA_dev_per_network_spike_spike_number_mean: CCTE's Neural Network Formation Assay for Mean Number of Spikes in a Network Spike, Shafer Lab (AID 2284053; active = hit-call score of the fitted dose curve at least 0.9, where 1 is the maximum; inactive = score below 0.9;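 for AC50: fitted as decrease in spikes per network spike relative to DMSO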)
Method in brief: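 Rat cortical primary cultures on 48-well MEA; compound from day 0, re-dosed with full media change DIV 5, 9. Recorded DIV 5, 7, 9, 12; spikes in 0.05 s window at network-spike peak ÷ total network spikes; AUC; loss vs DMSO.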

| Compound | outcome | AC50 |
| --- | --- | --- |
| CCCCNS(=O)(=O)c1ccccc1 | inactive |  |
| COC(=O)[C@H](Cc1ccccc1)NC(=O)[C@@H](N)CC(=O)O (H-Asp-Phe-OMe) | inactive |  |
| Cc1c(C(=O)c2c[nH]n(C)c2=O)ccc(S(C)(=O)=O)c1C1=NOCC1 | inactive |  |
| C[N+](C)(C)CCCNS(=O)(=O)C(F)(F)C(F)(F)C(F)(F)C(F)(F)C(F)(F)C(F)(F)C(F)(F)C(F)(F)F |  | 901 nM (active) and 1.36 µM (active) |
| Cc1noc(NS(=O)(=O)c2ccc(N)cc2)c1C | inactive |  |

Tested on: not listed separately
Test: CCTE_Shafer_MEA_dev_per_network_spike_spike_percent: CCTE's Neural Network Formation Assay for Percent of Spikes in a Network Spike, Shafer Lab (AID 2284054; active = hit-call score of the fitted dose curve at least 0.9, where 1 is the maximum; inactive = score below 0.9)
Method in brief: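 Primary rat cortical neurons on 16-electrode MEA wells (PEI-coated, laminin at plating), exposed from day 0 with renewal at DIV 5 and 9; spikes within 0.05 s of network-spike peaks over total spikes, AUC across days 5, 7, 9, 12.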

| Compound | outcome | AC50 |
| --- | --- | --- |
| CCCCNS(=O)(=O)c1ccccc1 | inactive |  |
| COC(=O)[C@H](Cc1ccccc1)NC(=O)[C@@H](N)CC(=O)O (H-Asp-Phe-OMe) | inactive |  |
| Cc1c(C(=O)c2c[nH]n(C)c2=O)ccc(S(C)(=O)=O)c1C1=NOCC1 | inactive |  |
| C[N+](C)(C)CCCNS(=O)(=O)C(F)(F)C(F)(F)C(F)(F)C(F)(F)C(F)(F)C(F)(F)C(F)(F)C(F)(F)F | inactive | 2.55 µM (active) |
| Cc1noc(NS(=O)(=O)c2ccc(N)cc2)c1C | inactive |  |

Tested on: DIO3 (gene 1735)
Test: CCTE_GLTED_hDIO3: CCTE's human Deiodinase 3 (DIO3) Inhibition Assay, Great Lakes Toxicology and Ecology Division (GLTED) Lab (AID 2284055);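 note: potency is for inhibition seen as loss of released iodide signal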
Method in brief: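 Enzyme activity is tracked as iodide release from substrate by recombinant human DIO3 over 3 h with chemical present. A second Sandell-Kolthoff step converts iodide to an absorbance signal, fitted relative to DMSO.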

| Compound | AC50 |
| --- | --- |
| O=c1c(O)c(-c2ccc(O)cc2O)oc2cc(O)cc(O)c12 | 33.5 µM (active) |
| CCCCCCCOC(=O)c1ccc(O)cc1 | 80.8 µM (active) |
| CCCCC/C=C\C/C=C\CCCCCCCC(=O)O | 16.9 µM (active) |
| C/C=C/C=C/CCCCCCCO | 16.4 µM (active) |
| O=C(O)c1cc(O)c2ccccc2c1O | 54.1 µM (active) |
| CCCCCCCCCCCCCCCCCCOS(=O)(=O)O | 3.04 µM (active) |
| CCCCCCCCCCCCc1ccc(O)cc1 | 11.2 µM (active) |

Tested on: not listed separately
Test: CCTE_Shafer_MEA_dev_LDH: CCTE's Lactate Dehydrogenase Assay for Cytotoxicity in the Neural Network Formation Assay, Shafer Lab (AID 2284068);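 note: exposure for twelve days from plating with re-dosing on DIV 5 and 9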
Method in brief: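 Rat cortical primary neurons, MEA culture; dosing day 0–12, full medium plus compound exchange DIV 5, 9. Read-out: LDH enzyme activity, spectrophotometric. DMSO = negative control/baseline; signal loss → cytotoxicity.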

| Compound | outcome | AC50 |
| --- | --- | --- |
| CCCCNS(=O)(=O)c1ccccc1 | inactive |  |
| COC(=O)[C@H](Cc1ccccc1)NC(=O)[C@@H](N)CC(=O)O (H-Asp-Phe-OMe) | inactive |  |
| C[N+](C)(C)CCCNS(=O)(=O)C(F)(F)C(F)(F)C(F)(F)C(F)(F)C(F)(F)C(F)(F)C(F)(F)C(F)(F)F |  | 15 µM (active) |
| Cc1noc(NS(=O)(=O)c2ccc(N)cc2)c1C | inactive |  |

Tested on: not listed separately
Test: CCTE_Shafer_MEA_acute_AB: CCTE's Alamar Blue Assay for Cytotoxicity in the Neural Acute Assay, Shafer Lab (AID 2284069);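 note: active compounds lower the viability signal compared with DMSO wells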
Protocol: CCTE_Shafer_MEA_acute assay is conducted using Axion Biosystems 48 well microelectrode array (MEA) plates and Maestro recording system. Each well of the MEA plate contains a grid of 16 microelectrodes embedded in the culture surface. Electrically active cells, such as neurons, can be cultured over the electrodes, and electrical activity in these cells can be recorded extracellularly. The spontaneous firing of neurons is captured from each electrode on a microsecond timescale providing both temporally and spatially precise data. […] The CCTE_Shafer_MEA_acute assay uses primary cultures of rat cortical neurons. As these cultures mature over time, neural networks develop functional activity and form cohesive networks in which electrical activity can be highly coordinated. Baseline 40-minute recordings are made on days post-plating 13 or 15, followed by a secondary 40-minute recording after chemical exposure.CCTE_Shafer_MEA_acute_AB is a component of the CCTE_Shafer_MEA_acute assay. It measures the resazurin reduction using fluorescence.Data from the assay component CCTE_Shafer_MEA_acute_AB was analyzed into 1 assay endpoint. This assay endpoint, CCTE_Shafer_MEA_acute_AB, was analyzed in the positive analysis fitting direction relative to DMSO as the negative control and baseline of activity. Using a type of viability reporter, loss-of-signal activity can be used to understand cell viability.
Metabolic activity was determined using the CellTiter Blue (CTB) assay (Promega Cat. #8081), following the manufacturer's instructions with the following modifications. Following the removal of the 50 uL sample for the LDH assay, 450 uL of media was removed from each well and replaced with 200 uL of fresh media containing a 1:6 dilution of CTB reagent for the determination of metabolic activity. Fluorescence was measured in a Fluorostar Optima fluorimeter using an excitation wavelength of 544 nm and an emission wavelength of 590 nm.

| Compound | outcome |
| --- | --- |
| Nc1cccc(N)n1 | inactive |
| c1ccc(Nc2cccc3ccccc23)cc1 | inactive |
| C1CNCCN1 | inactive |
| CC(CCC(=O)O)(c1ccc(O)cc1)c1ccc(O)cc1 | inactive |
| Cc1c(C(=O)c2c[nH]n(C)c2=O)ccc(S(C)(=O)=O)c1C1=NOCC1 | inactive |

Source: PubChem BioAssay (EPA / NIEHS)
